Measured values reported in PubChem BioAssay (NCI).
The panel holds about 79,000 compounds, 15% with a hit somewhere; the sample as a whole holds those more often. Unmarked numbers belong to inactive results. Activity calls are given as the source filed them. Rule as the data show it: active = growth inhibition above about 70%; inactive = the rest.

What was measured:
[1] = NCI Yeast Anticancer Drug Screen. Data for the rad50 strain (AID 155);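 also: 0% = growth of vehicle-only cultures of the same strain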; settings: S. cerevisiae rad50 strain growth inhibition, stronger effect = higher value
Outline: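 Readout: growth inhibition relative to vehicle-treated cultures. Compound exposure was carried out in a genetically defined yeast strain deficient in DNA damage repair.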

[2] = NCI Yeast Anticancer Drug Screen. Data for the mec2-1 strain (AID 157); settings: S. cerevisiae mec2-1 strain, stronger effect = higher value
Outline: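 Test agents were screened against the mec2-1 yeast strain, with defined DNA repair or cell cycle alteration. Growth was scored as inhibition against vehicle-only controls.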

[3] = NCI Yeast Anticancer Drug Screen. Data for the sgs1 mgt1 strain (AID 161);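 also: 0% = growth of cultures given vehicle only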; settings: S. cerevisiae sgs1 mgt1 strain, stronger effect = higher value
Outline: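 Inhibition of yeast growth, normalised to vehicle-treated controls, is reported for a strain bearing genetic alterations in DNA damage repair.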

[4] = NCI Yeast Anticancer Drug Screen. Data for the cln2 rad14 strain (AID 165);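 also: 0% = growth equal to vehicle treated cultures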; settings: S. cerevisiae cln2 rad14 strain, stronger effect = higher value
Outline: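 Growth of compound-exposed yeast (cln2 rad14 genotype) measured and expressed as inhibition relative to vehicle.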

[5] = NCI Yeast Anticancer Drug Screen. Data for the bub3 strain (AID 167); settings: S. cerevisiae bub3 mutant strain, stronger effect = higher value
Outline: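 Readout: yeast growth inhibition, expressed relative to vehicle-only wells. The test organism is a mutant strain from a panel with lesions in DNA repair or checkpoint genes.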

[6] = NCI Yeast Anticancer Drug Screen. Data for the mlh1 rad18 strain (AID 175); settings: S. cerevisiae mlh1 rad18 strain growth inhibition, stronger effect = higher value
Outline: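 In this whole-cell yeast screen, a strain with altered DNA damage repair is challenged with compound, and its growth is measured against matched vehicle-treated controls.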

[7] = at 5.0 µM (retest, dose inferred, filed as 0.5)
[8] = at 50.0 µM (retest, dose inferred, filed as 5.0)

Structure (SMILES)	growth inhibition [1, 7]	growth inhibition [1, 8]	growth inhibition ([1]; at 50.0 µM)	growth inhibition [2, 7]	growth inhibition [2, 8]	growth inhibition ([2]; at 50.0 µM)	growth inhibition [3, 7]	growth inhibition [3, 8]	growth inhibition ([3]; at 50.0 µM)	growth inhibition [4, 7]	growth inhibition [4, 8]	growth inhibition ([4]; at 50.0 µM)	growth inhibition [5, 7]	growth inhibition [5, 8]	growth inhibition ([5]; at 50.0 µM)	growth inhibition [6, 7]	growth inhibition [6, 8]	growth inhibition ([6]; at 50.0 µM)
CCCCCN(CCCCC)CC(O)c1cccc2cc(Cl)ccc12 (stereo not given)	-1%	98% (active)	99.5% (active)	-1%	98% (active)	99.7% (active)	4%	99% (active)	99.6% (active)	-4%	99% (active)	99.5% (active)	2%	99% (active)	99.5% (active)	0%	99% (active)	99.6% (active)
Clc1cc(Cl)c2c(c1)nc(Cl)c1cc(Cl)ccc12	-13%	1%	97% (active)	-13%	7%	99% (active)	-5%	1%	97.6% (active)	-1%	2%	98.5% (active)	-5%	1%	98.7% (active)	-14%	-20%	98.6% (active)
COc1ccc(-c2c(C(=O)O)[nH]c3ccccc23)cc1	38%	90% (active)	96.8% (active)	12%	87% (active)	97.5% (active)	35%	98% (active)	97.5% (active)	25%	88% (active)	98.5% (active)	58%	98% (active)	96.2% (active)	65%	97% (active)	99% (active)
Clc1ccc(-c2csc(NCC3CCCO3)n2)cc1 (stereo not given)	46%	60%	66.4%	27%	57%	39%	34%	83% (active)	77.2% (active)	27%	53%	63.2%	39%	82% (active)	73.9% (active)	44%	70% (active)	62.4%
CCN(CC)CCOc1ccc(C(O)(Cc2ccc(Cl)cc2)c2ccccc2)cc1 (stereo not given)	39%	90% (active)	90.9% (active)	35%	87% (active)	83.8% (active)	58%	95% (active)	97.5% (active)	56%	93% (active)	98.3% (active)	57%	89% (active)	81.2% (active)	51%	89% (active)	97.2% (active)
Cc1c2ccccc2c(CO)c2cc(F)c3ccccc3c12	71% (active)	98% (active)	71.5% (active)	95% (active)	99% (active)	34%	97% (active)	99% (active)	84.2% (active)	87% (active)	98% (active)	31.9%	91% (active)	98% (active)	85% (active)	95% (active)	98% (active)	92.7% (active)
O=[N+]([O-])c1ccc(/C=N/O)o1	20%	98% (active)	98.2% (active)	6%	99% (active)	99.5% (active)	5%	99% (active)	99.2% (active)	49%	98% (active)	89% (active)	13%	99% (active)	99.6% (active)	44%	99% (active)	99% (active)
CC12CCC(O)CC1CCC1C2CCC2(C)C(NC(=O)N(CCCl)N=O)CCC12 (stereo not given)	6%	74% (active)	91.3% (active)	2%	78% (active)	80.5% (active)	-205%	84% (active)	92.9% (active)	-1%	35%	65.8%	-7%	63%	56.8%	46%	94% (active)	94.5% (active)
C(=C\c1cnnc2ccccc12)/c1cccnc1	11%	45%	20.8%	18%	37%	-10.8%	11%	35%	2.15%	6%	32%	42.6%	6%	22%	-13.2%	8%	36%	13.7%
CN1C(/C=C/c2ccc(O)c3ncccc23)CCC2CCCC(O)C21 (stereo not given)	1%	94% (active)	95% (active)	26%	95% (active)	89.6% (active)	9%	94% (active)	92.2% (active)	-12%	91% (active)	85.2% (active)	8%	96% (active)	92.8% (active)	14%	96% (active)	95.4% (active)
O=C1C2=C(CCCC2)C(=O)c2ccccc21	6%	76% (active)	25.4%	8%	79% (active)	13.7%	11%	71% (active)	28%	3%	15%	-30.5%	35%	79% (active)	60.4%	7%	43%	68.5%
O=C(C[n+]1ccccc1Cl)c1ccc(Oc2ccc(C(=O)C[n+]3ccccc3Cl)cc2)cc1	-34%	0%	90.6% (active)	-5%	-18%	83.2% (active)	-11%	-11%	30.5%	-14%	-15%	91.9% (active)	-40%	-28%	89% (active)	-33%	-48%	80.7% (active)
O=C(c1ccccc1)c1[nH]c2ccccc2c(=O)c1-c1ccc([N+](=O)[O-])cc1	-6%	96% (active)	97.6% (active)	-9%	98% (active)	97.5% (active)	-16%	98% (active)	98.3% (active)	-13%	97% (active)	97.6% (active)	-8%	96% (active)	97.5% (active)	3%	94% (active)	98.3% (active)
NC(=S)Nc1cccc(C(F)(F)F)c1	-14%	92% (active)	99.2% (active)	-20%	95% (active)	99.2% (active)	-10%	92% (active)	99.2% (active)	-45%	92% (active)	98.9% (active)	-24%	94% (active)	98.9% (active)	-19%	93% (active)	98.9% (active)
CCCCCCCCCCCCCCCCCC[N+](C)(C)Cc1ccc(C[N+](C)(C)CCCCCCCCCCCCCCCCCC)cc1	-5%	22%	1.5%	-3%	7%	35.3%	5%	51%	71.3% (active)	-2%	-9%	44.9%	-4%	11%	5.05%	-3%	26%	8.2%
O=[N+]([O-])c1ccc(/C=N\OCc2cscn2)cc1	3%	46%	76.7% (active)	-11%	74% (active)	55.5%	-10%	73% (active)	62.4%	0%	31%	-13.4%	-6%	88% (active)	-19.4%	11%	79% (active)	71% (active)
CCN(CC)C(=S)N/N=C(\C)c1cccc(C)n1	84% (active)	100% (active)	88.7% (active)	82% (active)	99% (active)	91.7% (active)	62%	99% (active)	85.3% (active)	82% (active)	99% (active)	89.4% (active)	87% (active)	99% (active)	88.9% (active)	81% (active)	99% (active)	85.8% (active)
O=[N+]([O-])c1ccc(N=C(Cl)C(Cl)(c2ccccc2)c2ccccc2)cc1	14%	97% (active)	96.2% (active)	11%	97% (active)	96.7% (active)	-20%	98% (active)	97% (active)	9%	97% (active)	94.2% (active)	8%	96% (active)	95.2% (active)	7%	97% (active)	95.5% (active)
NNc1c(F)c(F)c(-c2c(F)c(F)c(NN)c(F)c2F)c(F)c1F	42%	71% (active)	87.6% (active)	38%	68%	89.2% (active)	23%	98% (active)	91.5% (active)	48%	99% (active)	89.8% (active)	43%	98% (active)	90.1% (active)	39%	59%	86.8% (active)
CC1=C(C2CO2)C(=O)C(C)=C(C2CO2)C1=O (stereo not given)	68%	100% (active)	99.6% (active)	40%	100% (active)	99.5% (active)	43%	99% (active)	99.5% (active)	59%	99% (active)	99.5% (active)	43%	99% (active)	98.2% (active)	60%	99% (active)	99.5% (active)
